DAX1 inh-1 – DAX1 (NR0B1) inhibitors, primary screen, cell-based, HEK293, Gal4-DAX1, luciferase luminescence | Nuclear receptor subfamily 0 group B member 1 (Homo sapiens), P51843 | HEK293 Gal4-DAX1 luciferase reporter | inhibition, % at 6.75 µM | hit rate 0.99% among 340,000 | AID 504766, 2011;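 active = inhibition above the mean over all tested compounds plus 3 SD, cut at about 4.2% in these data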;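 note: 0% = DAX1-transfected cells with DMSO and 100% = empty-vector control cells with DMSO; inhibition shows as a rise in luminescence from relieved DAX1 repression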
Target sequence (P51843 207-470 limits assumed): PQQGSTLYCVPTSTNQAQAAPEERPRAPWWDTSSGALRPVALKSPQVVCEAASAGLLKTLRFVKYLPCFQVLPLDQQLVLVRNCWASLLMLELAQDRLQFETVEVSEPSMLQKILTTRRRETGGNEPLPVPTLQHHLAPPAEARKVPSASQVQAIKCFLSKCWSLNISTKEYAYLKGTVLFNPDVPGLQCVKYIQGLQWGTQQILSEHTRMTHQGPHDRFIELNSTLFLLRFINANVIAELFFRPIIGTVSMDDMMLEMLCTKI
hcDAF12 agonist – H. contortus DAF-12 nuclear receptor activators, primary screen, cell-based, luminescence, HEK293, lit1-tk-luc reporter. AID 652067, 2013. hit rate 1.4% among 370,000. activation, % at 6.8 µM. HEK293 hcDAF-12 lit1-tk-luc reporter; 0% DMSO, 100% Δ7-dafachronic acid;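 active = activation above the mean of all tested compounds plus 3 SD, cut at about 5.5% in these data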;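 note: 100% = response to 3 µM Δ7-dafachronic acid high control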
DAX1 inh-2 – DAX1 (NR0B1) inhibitors on StAR promoter, primary screen, cell-based, luminescence, SF-1 (NR5A1), full-length DAX-1 | HEK293T StAR-luciferase reporter, SF-1/DAX-1 repression relief | inhibition, % at 6.8 µM | hit rate 1.1% among 370,000 | AID 652010, 2013;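 active = inhibition above the mean over all tested compounds plus 3 SD, cut at about 3.6% in these data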;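 note: 0% = DAX-1 cells with DMSO and 100% = cells lacking DAX-1 with DMSO; higher inhibition means more luminescence from relief of DAX-1 repression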
hgDAF-12 ag – H. glycines DAF-12 receptor agonists, primary screen, cell-based, luminescence, HEK293, GAL4 fusion, UAS-luciferase; HEK293 GAL4-hgDAF12 UAS-luciferase reporter, agonist luminescence; normalized to butyrate control; activation, % at 6.8 µM; hit rate 1.8% among 370,000;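 active = activation above a cutoff set at the mean of all screened compounds plus 3 SD, cut at about 10% in these data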;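 note: 0% = DMSO wells and 100% = sodium butyrate wells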
ssDAF12 agonist – S. stercoralis DAF-12 nuclear receptor activators, primary screen, cell-based, luminescence, HEK293, GRIP1 co-expression, lit1-tk-luc; HEK293 ssDAF-12/GRIP1 lit1-tk-luc reporter; % of 3 µM dafachronic acid response; AID 652126, 2013; Nuclear hormone receptor DAF-12 (Strongyloides stercoralis); activation, % at 6.8 µM; hit rate 1% among 370,000;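 active = activation above the mean over all tested compounds plus 3 SD, cut at about 0.9% in these data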;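 note: 0% = DMSO-only wells and 100% = 3 µM delta7-dafachronic acid wells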
Active calls of the source: *; . = no result given. Only some compounds are listed: those with a hit (about 4.1% of all), similar ones and a draw of the others.

SMILES	DAX1 inh-1	hcDAF12 agonist	DAX1 inh-2	hgDAF-12 ag	ssDAF12 agonist
O=C(Nc1ccccc1Br)C(=O)N1CCCC1	1	1	1	6	0
CC(=O)O[C@@H]1C=C[C@@H](C#Cc2ccc(C(C)(C)C)cc2)O[C@@H]1COC(=O)NCc1ccccc1	.	-2	-1	-2	-1
CCOC(=O)c1ccc(NC(=O)CCn2nnc3ccccc32)cc1	0	1	0	4	-1
O=S(=O)(NCc1ccc2c(c1)OCO2)c1ccc(F)c(F)c1	3	-2	0	0	-1
Cc1ccc(OCc2nnc(SCC(=O)c3ccc(-c4ccccc4)cc3)n2Cc2ccco2)cc1	.	-3	-1	-1	-1
O=C(NNC(=O)c1cc2cc(Br)ccc2oc1=O)c1ccc(O)cc1	0	1	0	-2	2.5*
CC(=O)N1CCCc2cc(S(=O)(=O)Nc3ccccc3C)ccc21	1	0	0	-2	-1
COc1cc(-c2cnc3c(NC=O)cc(-c4ccccc4Cl)cn23)cc(OC)c1OC	.	1	4.2*	-8	-1
Nc1c(Cl)ncnc1N/N=C/c1ccccn1	.	-3	-3	-4	-1
O=C(Nc1ccc(C(F)(F)F)cc1)OC1CCC12CCCCC2 (stereo unspecified)	.	-1	0	-2	-1
O=C(N/N=C\c1ccc(Oc2ccccc2)cc1)c1csnn1	5.4*	1	2	11*	0
O=C(NN=C1CCCC1)c1ccc(Cl)cc1	0	2	0	2	-1
Cc1ccc(Cl)cc1N1C(=O)CC(Sc2ncccn2)C1=O (stereo unspecified)	4.7*	-1	0	-2	0
Cc1cc(C)nc(NC(=O)/C=C/c2ccccc2Cl)c1	2	4	3	12*	0
COc1ccc(NC(=O)C/C(C)=N/NC(=O)c2ccccn2)c(OC)c1	1	4	3	12*	0
COC(=O)c1cnn(-c2nc3c(C)cccc3s2)c1C	1	5.9*	0	2	0
Cc1ccc(NC(=O)Nc2ccc3c(c2)OCO3)c(Br)c1	0	0	2	2	-1
CCOC(=O)C1(Cc2ccc(OC)cc2)CCN(C(=O)c2cc3ccccc3[nH]2)CC1	1	3	1	3	0.9*
CCCCCCCCS(=O)C1CS(=O)(=O)CC1O (stereo unspecified)	4.7*	0	0	0	-2
O=C(OCc1nc2ccccc2s1)c1ccc(Br)s1	2	3	0	5	1.1*
COC(=O)c1sc(NC(=O)c2ccc([N+](=O)[O-])o2)c(C#N)c1C	4.7*	-1	-2	-2	-2
COC(=O)c1cc(-c2ccc(C)cc2)n[nH]1	1	2	1	7	-1
COC(=O)[C@]12C[C@H](CC(=O)NCc3cccc4ccccc34)C(=O)N(Cc3ccco3)C1=C[C@H](C(C)C)O[C@@H]2C1CC1	.	-2	1	-2	-1
COc1ccccc1C(=O)N1CCN(C(=O)[C@@H](Cc2ccccc2)NC(=O)[C@H]2O[C@@H](n3ccc(N)nc3=O)[C@H](O)[C@@H]2O)CC1	.	0	0	4	-1
O=C(NCc1ccccn1)c1ccc2c(c1)N(Cc1ccccc1)CCS2	1	-1	0	-3	-2
SMILES	DAX1 inh-1	hcDAF12 agonist	DAX1 inh-2	hgDAF-12 ag	ssDAF12 agonist
COc1ccc(NC(=O)C(=O)NCCCO)cc1Cl	4.5*	1	1	4	-1
O=C(NC1=NC2CCCCC2N1)c1ccccc1 (stereo unspecified)	1	2	3.8*	8	0
COc1cc(NC(=O)CSc2nnc3c(C)cc4cc(C)cc(C)c4n23)c(C(=O)O)cc1OC	-1	1	0	11*	0
CN(C)c1ccc(-c2nnc(SCC3CCCO3)n2C)cc1 (stereo unspecified)	4.8*	2	2	8	0
Nc1nc2ccccc2n1S(=O)(=O)c1ccc(Cl)cc1	.	0	4.2*	-1	-1
CC(=O)Nc1ccc(NCc2cccs2)cc1	4.3*	-2	0	-3	-1
Cc1ccc2nc(-c3ccc(NC(=S)NC(=O)C(C)C)cc3)sc2c1	2	4	2	5	0
O=C(CCC(=O)Nc1ccc(F)cc1)N/N=C/c1c[nH]c2ccccc12	-1	3	-1	0	0
O=C(O)C1C2CCC(C2)C1C(=O)Nc1ccccc1 (stereo unspecified)	4.3*	0	0	-1	-1
CN(C)c1ccc(C=C2SC(=S)NC2=O)cc1	1	2	1	3	0
CN1CCN(CCCNC(=O)c2cc3c(-c4ccc(Cl)cc4)nn(C)c3s2)CC1	3	5.6*	2	0	0
CCOC(=O)C1=NNC(C(=O)O)C1c1ccccc1 (stereo unspecified)	0	6.0*	-1	10*	0
CC(=O)N1N=C(c2ccncc2)OC12CCCC2	0	-2	0	1	-1
CCOC(=O)Cc1nc(N2CCN(Cc3cccc4c3OCO4)CC2)c2c(C)c(C(=O)OCC)sc2n1	.	-2	-3	3	-2
Cc1ccc(C(=O)N/N=C/c2cccnc2)cc1Cl	-1	-1	1	-1	1.7*
C=CC[C@@H]1NN2C(=O)[C@@H](CCCC)[C@@H]3c4ccccc4C=NN3[C@@H]2c2ccccc21	.	-4	-2	-1	-2
COC(=O)c1cscc1NC(C)=O	0	-1	0	3	-1
Cc1cc(=O)oc(C)c1C(=O)Nc1ccc(F)cc1	1	-1	0	1	-2
Nc1[nH]c2cc(Cl)ccc2c1C(=O)N1CCOCC1	.	4	1	1	0
Cc1ccc2nc(-c3cccc(Cl)c3)c(Cc3ccccc3)n2c1	.	3	4.2*	12*	0
NNC(=O)CCn1nnc2ccccc21	1	-1	0	-1	-1
O=C(CSc1nnc(-c2ccccc2)n1-c1ccccc1)Nc1ccc(Oc2ccccc2)cc1	.	0	-1	-1	-1
COc1ccc(NC(=O)CCN2CCN(S(=O)(=O)c3ccc(C(C)C)cc3)CC2)cc1	-2	-3	-1	-2	1.2*
COc1ccc(-c2nnn(Cc3ccccc3F)n2)cc1	3	2	0	12*	0
COc1ccc(NC(=O)CSc2nnc(CNC(=O)COc3ccc(Cl)cc3)o2)cc1	0	1	0	13*	-2
C[C@@H](C(=O)Nc1nccs1)N1C(=O)C2CC=CCC2C1=O (stereo partly specified)	4.8*	0	1	-1	-1

Bioassay records from PubChem BioAssay.
